Hit rate of the full screen: of about 13,000 compounds, about 3,200 (25%) showed an effect of 50% or more. This is one part of the list.
tested on: P. falciparum stage V gametocytes; design: BacTiter-Glo ATP luminescence viability of purified stage V gametocytes in 384-well plates, per cent inhibition versus DMSO; conditions: 48 h, 5 µM; inhibitor

| SMILES | % Inhibition [%] |
| --- | --- |
| O=C(CCc1cccnc1)Nc1cccc(-c2ccc(-c3nc4cc(C(F)(F)F)ccc4[nH]3)s2)c1 [TCMDC-132147] | 0.1764 |
| COc1ccccc1C1CCN(CCCCNC(=O)c2ccc(/C=C/c3cc(Cl)cc(Cl)c3)cc2)CC1 [TCMDC-138241] | 103.9 |
| CCN1CCN(C(=O)NC(C(=O)N(C)Cc2ccc(-c3ccc(C(F)(F)F)cc3)cc2)c2cccs2)C(=O)C1=O (stereo not drawn) [TCMDC-141576] | 23.66 |
| Cc1cccc2nc(-c3ccc(-c4ccc(CN5CCCCC5CO)cc4)cc3)[nH]c12.O=C(O)C(F)(F)F (centres unmarked) [TCMDC-133824] | 10.09 |
| O=C(N[C@H](CC1CCCCC1)C(=O)NC1CCCc2ccccc21)c1ccc(O)c(-c2cccc([N+](=O)[O-])c2)c1 (some centres unmarked) [TCMDC-140799] | 21.9 |
| O=C(N[C@H]1CCN(CCc2ccc(O[C@H]3CCNC3)c(F)c2)C1)c1ccc(Cl)c(Cl)c1 [TCMDC-141067] | 56.15 |
| Cc1ccc2c(C3=CCN(CCCCC4(C)C(=O)Nc5c(F)cccc54)CC3)c(C)[nH]c2c1 (centres unmarked) [TCMDC-141005] | 12.05 |
| COc1ccc2nccc([C@@H](O)CN3CCC(NCc4cc5ccc(Cl)cc5[nH]4)CC3)c2c1 [TCMDC-140694] | 96.18 |
| CC(=O)C1(c2ccccc2)CCN(CCC2(c3ccc(Cl)c(Cl)c3)CN(C(=O)Nc3cc(F)cc(F)c3)CCO2)CC1 (stereo not drawn) [TCMDC-135332] | -16.09 |
| CCCCCCNC(=O)C1Cc2c([nH]c3ccc(Br)cc23)C2(CCN(Cc3ccccc3)CC2)N1 (centres unmarked) [TCMDC-141181] | 96.4 |
| CCN(CC)CCOc1ccc(NC(=O)c2oc3ccccc3c2C=Cc2ccccc2)cc1 [TCMDC-132102] | 24.22 |
| O=C(NCCN1CCOCC1)c1ccc(O)c(-c2cccc(C(F)(F)F)c2)c1 [TCMDC-140162] | 21.52 |
| CCCC1(NC[C@@H](O)[C@H](Cc2ccccc2)NC(=O)c2cc(NCC)cc(N3CCCCS3(=O)=O)c2)CC1 [TCMDC-135192] | 21.27 |
| Cc1cc(NN=CC=Cc2ccccc2)c2ccccc2n1 [TCMDC-142074] | -83.64 |
| O=C(Nc1ccc(CN2CCOCC2)cc1)c1ccc(-c2cc(Cl)ccc2Cl)o1 [TCMDC-125390] | -41.52 |
| [O-][s+]1c(Cl)c(-c2ccc(Cl)cc2)c2ccc(Cl)cc21 (centres unmarked) [TCMDC-124011] | 120.8 |
| CCC[C@@H]([C@@H](CC1CCCCC1)C(=O)N[C@H](C(=O)Nc1nccs1)[C@H](C)O)N(O)C=O [TCMDC-138142] | -26.13 |
| O=C(N[C@@H](Cc1ccccc1)[C@H](O)CNCCC(F)(F)F)c1cccc(CCC2CC2)c1 [TCMDC-136611] | -3.968 |
| COc1ccc(C2C(C(=O)Nc3ccccc3)=C(C)Nc3c(C(=O)Nc4ccccc4)cnn32)cc1 (centres unmarked) [TCMDC-125284] | -13.81 |
| O=C(N[C@@H](Cc1ccccc1)C(=O)NCCN1CCOCC1)c1ccc(O)c(-c2ccc(Cl)c(Cl)c2)c1 [TCMDC-140851] | 14.71 |
| O=C(/C=C/c1ccc(Cl)c(Cl)c1)N1CCCC(CCCN2CCC(c3c[nH]c4ccccc34)CC2)C1 (centres unmarked) [TCMDC-139505] | 18.14 |
| O=C(O)C(F)(F)F.O=C1CCCN1CCCNCc1ccc(-c2ccc(-c3nc4cc(C(F)(F)F)ccc4[nH]3)cc2)cc1 [TCMDC-132760] | 37.39 |

| SMILES | % Inhibition [%] |
| --- | --- |
| CCCc1c(C(=O)Nc2ccc3c(c2)CCN(C2CCC2)CC3)cnn1-c1ccc(Cl)cc1 [TCMDC-136081] | 40.23 |
| Clc1ccc(-c2[nH]c3ccccc3c2CN2CCC(N3CCCCC3)CC2)cc1 [TCMDC-141631] | 17.32 |
| CN(C)C(=S)N=Nc1c(O)[nH]c2ccc(OC(F)(F)F)cc12 [TCMDC-141099] | -50.91 |
| O=C(NCCN1Cc2ccccc2C1=O)c1ccc(Oc2ccc(C(=O)NCCN3Cc4ccccc4C3=O)cc2)cc1 [TCMDC-125669] | 22.87 |
| N=C1N=C(N)NC2(CCCCC2)N1OCC1CCCCC1 [TCMDC-131617] | -29.76 |
| O=C(NCCCCN1CCC(c2c[nH]c3ccccc23)CC1)c1ccc(-c2ccc(C(F)(F)F)cc2)cc1 [TCMDC-138631] | 87.17 |
| O=C(N[C@H]1CCN(Cc2ccc(OCCCN3CCCCC3)cc2)C1)c1ccc2ccccc2c1 [TCMDC-141775] | 63.18 |
| CCOc1ccc2nc(C)cc(NN=Cc3ccncc3)c2c1 [TCMDC-142046] | -27.59 |
| Cc1c(C)n(C2CCCC2)c2ncnc(OC3CCN(CC(=O)NCC4CC4)CC3)c12 [TCMDC-134421] | 19.09 |
| COc1ccccc1CN1CCC(NC(=O)c2ccc(-c3cccc(C(F)(F)F)c3)s2)CC1 [TCMDC-134355] | 4.957 |
| O=C1Nc2cccc3c2C1(CCCCCN1CCC(c2c[nH]c4ccncc24)CC1)CCC3 (centres unmarked) [TCMDC-140504] | 73.67 |
| CCN1CCN(CCCNc2c3ccc(Cl)cc3nc3ccc(OC)cc23)CC1 [TCMDC-137586] | 86.55 |
| CCOc1cc2c(cc1S(=O)(=O)c1ccc(COc3ccc(C(F)(F)F)cc3)cc1)CCN(C)CC2 [TCMDC-134264] | 39.44 |
| Nc1nc2ccc(CN(C=O)c3ccc(C(=O)N[C@@H](CCC(=O)O)C(=O)O)cc3)cc2c(=O)[nH]1 [TCMDC-132048] | 3.734 |
| O=C(Nc1cc(Oc2ccc(O)cc2)cc([N+](=O)[O-])c1)c1cc(-c2ccc(F)cc2)no1 [TCMDC-125444] | -44.25 |
| O=C(Nc1ccccc1)N(Cc1ccccc1-c1cccc(CNCCc2ccccc2)c1)C1CCN(Cc2ccccc2)CC1 [TCMDC-140580] | 102.3 |
| O=C(/C=C/c1ccc(C(F)(F)F)cc1)NCCCCCN1CCCN(C(=O)Nc2ccc(F)c(Cl)c2)CC1 [TCMDC-136107] | 77.99 |
| COc1cccc(NC(=O)N2CCOC(CCN3CCC4(CCc5ccccc54)CC3)(c3ccc(Cl)c(Cl)c3)C2)c1 (centres unmarked) [TCMDC-135330] | -52.33 |
| COc1cc(C(=O)N2CCOC(CCN3CCC(Cc4ccc(F)cc4)CC3)(c3ccc(Cl)c(Cl)c3)C2)cc(OC)c1OC (centres unmarked) [TCMDC-135568] | -27.28 |
| COc1ccc2nc(C)cc(NN=Cc3ccccc3Cl)c2c1 [TCMDC-142078] | -47.04 |
| CCC(C)c1ccc(NC(=O)c2ccc(S(=O)(=O)Nc3ccc(OC)c(N4CCN(CC5CC5)CC4)c3)cc2)cc1 (centres unmarked) [TCMDC-136299] | -16.95 |
| COc1ccc(CN(C)CCCc2ccc(NC(=O)c3cc4ccccc4[nH]3)cc2)cc1OC [TCMDC-131855] | -11.14 |

| SMILES | % Inhibition [%] |
| --- | --- |
| O=c1cc(NCCCNCc2cc(Br)ccc2F)[nH]c2ccccc12 [TCMDC-139424] | -33.84 |
| O=c1cc(NCCC(CNCc2ccoc2)NCc2cc(Br)cc(Br)c2)[nH]c2ccccc12 (centres unmarked) [TCMDC-140343] | 58.98 |
| CN(C)CCNCc1cccc(-c2cccc(-c3nc4ccccc4[nH]3)c2)c1 [TCMDC-132680] | 40.55 |
| CCCc1cc(OC)c(CC2c3cc(O)c(C)cc3CCN2C)cc1OC (stereo not drawn) [TCMDC-137164] | -32.49 |
| O=C(/C=C/c1ccc(Cl)c(Cl)c1)NCCCCCN1CCC(NC(=O)Nc2cc(F)ccc2F)CC1 [TCMDC-135713] | -50.93 |
| COc1ccc(N2CCN(c3nc(Nc4ccc(NC(C)=O)cc4)nc(N4CCCC4)n3)CC2)cc1 [TCMDC-123875] | -17.97 |
| CN1CC=C(c2c[nH]c3ccc(C(=O)c4nccs4)cc23)CC1 [TCMDC-137277] | 17.28 |
| O=C1C(c2ccccc2)=C(Nc2ccc([N+](=O)[O-])cc2)c2ccccc21 [TCMDC-125490] | 10.18 |
| Cn1c(O)c(N=NC(=S)N2CCOCC2)c2ccccc21 [TCMDC-138076] | 88.31 |
| COc1ccc2ncc(F)c(CCN3C4CCC3CC(NCc3cc5c(cn3)OCS5)C4)c2n1 (centres unmarked) [TCMDC-135637] | 24.95 |
| CN1CCC(Oc2ccc(CN3CC[C@H](NC(=O)c4ccc(Cl)c(Cl)c4)C3)cc2Cl)C1 (some centres unmarked) [TCMDC-140276] | 27.21 |
| CN1CCCN(Cc2ccc(-c3cccc(NC(=O)c4ccc(C#N)cc4)c3)cc2)CC1 [TCMDC-132637] | 9.146 |
| CCc1cn(CCOC)c2ccc(C(=O)N[C@@H](Cc3ccccc3)[C@H](O)CNC(C)(C)CCCC(C)C)cc12 [TCMDC-135259] | 69.62 |
| Cc1nc(Cl)c2c(-c3ccccc3)csc2n1 [TCMDC-125437] | -3.595 |
| Cc1cc(OCCN2CCCCC2)ccc1NC(=O)c1cccc2c(=O)n(Cc3ccc(Cl)cc3)cnc12 [TCMDC-136727] | 103.4 |
| CN1CCN(c2ccnc3ccc(NC(=O)Cc4ccc(-c5ccncc5)c5ccccc45)cc23)CC1 [TCMDC-139256] | 19.54 |
| CC(=O)c1ccc(-c2ccccc2)s1 [TCMDC-123882] | -10.02 |
| Cc1ccc2c(=O)c3cc(C)ccc3[nH]c2c1 [TCMDC-138194] | 58.3 |
| Cc1[nH]c(C)c(-c2ccc(Oc3ccc(Cl)c(Cl)c3)cc2)c(=O)c1Br [TCMDC-137397] | 72.37 |
| Cc1ccnc2nc(C(=O)Nc3cc(C(F)(F)F)ccc3N3CCCCC3)nn12 [TCMDC-124492] | -24.2 |
| CC(=O)c1ccc(Nc2c(C(N)=O)cnc3cc(-c4c(C)noc4C)ccc23)cc1 [TCMDC-136058] | -8.163 |

Reference: PMC4552634, “A New Set of Chemical Starting Points with Plasmodium falciparum Transmission-Blocking Potential for Antimalarial Drug Discovery” (PLoS ONE, 2015)
